PubChem BioAssay (EPA / NIEHS)
“And” between values parts separate entries of the source, which are not always exact repeats. Identical values can stand only once. Results filed as inconclusive are left out. More than one record can exist for a structure, and the calls need not agree. The source made the active and inactive calls. Rule for the calls: active = hit-call score of the fitted dose curve at least 0.9, where 1 is the maximum; inconclusive = response in the unintended direction; inactive = score below 0.9.

Target: frog Thyroid hormone Receptor alpha (TRa), thra-a (gene 397942) (UniProt P15204)
Test: ATG_frTRa_XSP2: Attagene TRANS-FACTORIAL Multi-Species (XSP2) HepG2 Assay for frog Thyroid hormone Receptor alpha (TRa) (AID 2283839);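 for AC50: AC50 reflects induction of frog TRa-driven reporter mRNA above DMSO baseline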
Description: ATG_XSP2_multi-species_TRANS is a cell-based, multiplexed assay created by modifying the existing Attagene TRANS-FACTORIAL system to include a panel of nuclear receptors from some or all the following species: human (Homo sapiens), mouse (Mus musculus), frog (Xenopus laevis), zebrafish (Danio rerio), chicken (Gallus gallus), and turtle (Chrysemys picta). The ECOTOX-FACTORIAL format uses HepG2, a human liver cell line, with measurements taken at 24 hours after chemical dosing in a 24-well plate. Xsp2 included 3 nM 6-alpha-fluorotestosterone and 1.5 nM norgestrel to stimulate the androgen receptor.ATG_frTRa_XSP2 is one of 29 assay components measured or calculated from the ATG_XSP2_multi-species_TRANS assay. It is designed to make measurements of mRNA induction, a form of inducible reporter, as detected with fluorescence intensity signals by Reverse transcription polymerase chain reaction (RT-PCR) and Capillary electrophoresis technology.The assay endpoint ATG_frTRa_XSP2 was analyzed in the positive analysis fitting direction relative to DMSO as the negative control and baseline of activity. Using a type of inducible reporter, measures of mRNA for gain-of-signal activity can be used to understand the reporter gene at the transcription factor-level as they relate to the gene TR. Furthermore, this assay endpoint can be referred to as a primary readout, because this assay has produced multiple assay endpoints where this one serves a reporter gene function. To generalize the intended target to other relatable targets, this assay endpoint is annotated to the nuclear receptor intended target family, where the subfamily is non-steroidal.
Human liver HepG2 cells are transiently transfected with multiple reporter transcription units (MRTUs) in 6-well plates using FuGene 6 reagent (Roche; 3 ml FuGene/1 mg DNA). The MRTU constructs are regulated by a cis-regulating element (promoter). […] A major difference between the CIS and TRANS system is that in CIS activities of endogenous TFs are measured, whereas the TRANS assay evaluates changes in activities of exogenous, chimeric NR-Gal4 proteins. […] At the end of 24 hour incubation, total RNA was isolated using TriZol reagent (Invitrogen). The isolated RNA is then reverse-transcribed using oligo(dT) primer and Mo-MLV reverse transcriptase (Invitrogen) with DNAse I (Ambion) treatment for 30 min. The one-tenth of the produced cDNA was amplified by PCR using Taq DNA polymerase (Invitrogen) and two reporter sequence-specific primers. The PCR products were fluorescently labeled by primer extension with 6-arboxyfluorescein (6-FAM) 5'-labeled reporter sequence-specific primer (2 min at 95 C, 20 s at 68 C and 10 min at 72 C) and these products were digested with 5U of HpaI (New England Biolabs) for 2h at 37 C. The fragments were purified using Qiaquick PCR columns (Qiagen), analyzed on an ABI 3130xL genetic analyzer (Applied Biosystems) with peak positions identified by using a set of X-rhodamine (ROX)-labeled MapMarker1000 molecular weight standards (BioVentures). The raw capillary electrophoresis data was processed using Attagraph software (Attagene).

frog Thyroid hormone Receptor alpha (TRa), thra-a (gene 397942), sequence (P15204 whole entry, looked up): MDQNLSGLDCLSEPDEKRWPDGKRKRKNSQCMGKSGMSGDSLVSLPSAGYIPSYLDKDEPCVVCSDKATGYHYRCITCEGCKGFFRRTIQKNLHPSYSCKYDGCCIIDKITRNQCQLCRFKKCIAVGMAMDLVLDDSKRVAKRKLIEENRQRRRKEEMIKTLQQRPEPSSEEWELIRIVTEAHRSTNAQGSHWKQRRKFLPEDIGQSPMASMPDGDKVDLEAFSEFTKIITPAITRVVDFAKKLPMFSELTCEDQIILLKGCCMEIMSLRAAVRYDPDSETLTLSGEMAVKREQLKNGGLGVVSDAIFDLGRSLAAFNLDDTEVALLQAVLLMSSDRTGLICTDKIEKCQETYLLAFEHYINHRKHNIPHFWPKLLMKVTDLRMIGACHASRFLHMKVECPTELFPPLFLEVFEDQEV

| Structure (SMILES) | outcome | AC50 |
| --- | --- | --- |
| O=S(=O)(c1ccc(Cl)cc1)c1ccc(Cl)cc1 | inactive | – |
| O=C1C2(Cl)C3(Cl)C4(Cl)C(Cl)(Cl)C5(Cl)C3(Cl)C1(Cl)C5(Cl)C24Cl (stereo not drawn) | inactive | – |
| Oc1ccc(-c2ccccc2)cc1 | inactive | – |
| Clc1ccc(C2(Cn3cncn3)CC(Br)CO2)c(Cl)c1 (stereo not drawn) | inactive | 5.44 µM (active) |
| COP(=O)(OC)O/C(=C\Cl)c1cc(Cl)c(Cl)cc1Cl | inactive | – |
| Oc1c(I)cc(I)cc1I | – | 26.5 µM (active) and 25.7 µM (active) |
| C[C@]12CCC(=O)C[C@@H]1CC[C@@H]1[C@@H]2CC[C@]2(C)[C@@H](O)CC[C@@H]12 | inactive | – |
| CC12CC1(C)C(=O)N(c1cc(Cl)cc(Cl)c1)C2=O (stereo not drawn) | inactive | – |
| CC(C)C1CCC(Cc2ccc(Cl)cc2)C1(O)Cn1cncn1 (stereo not drawn) | inactive | – |
| CC(C)(C)CC(C)(C)c1ccc(O)cc1 | inactive | – |
| CC(=O)C=C(C)C | inactive | – |
| CC(C)(C)c1cc(O)ccc1O | inactive | – |
